Source: PubChem BioAssay (NCI)
This is part of a sample that, as a whole, favours compounds with a hit. Of some 79,000 tested, about 15% had one in any assay. Values without a mark were called inactive. Calls of active or inactive are those of the source. Rule as the data show it: active = growth inhibition above about 70%; inactive = the rest.

Key:
[1] = NCI Yeast Anticancer Drug Screen. Data for the rad50 strain (AID 155);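 also: 0% = growth of vehicle-only cultures of the same strain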; conditions: S. cerevisiae rad50 strain growth inhibition, hits give high values
Outline: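 Vehicle-treated cultures provide the reference for the growth inhibition reported for compound-exposed, repair-deficient yeast.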

[2] = NCI Yeast Anticancer Drug Screen. Data for the mec2-1 strain (AID 157); conditions: S. cerevisiae mec2-1 strain, hits give high values
Outline: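 Test agents were screened against the mec2-1 yeast strain, with defined DNA repair or cell cycle alteration. Growth was scored as inhibition against vehicle-only controls.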

[3] = NCI Yeast Anticancer Drug Screen. Data for the sgs1 mgt1 strain (AID 161);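 also: 0% = growth of cultures given vehicle only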; conditions: S. cerevisiae sgs1 mgt1 strain, hits give high values
Outline: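 Read-out: growth inhibition vs vehicle controls. Cells: mutant yeast strain deficient in DNA damage repair.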

[4] = NCI Yeast Anticancer Drug Screen. Data for the cln2 rad14 strain (AID 165);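 also: 0% = growth equal to vehicle treated cultures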; conditions: S. cerevisiae cln2 rad14 strain, hits give high values
Outline: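 Growth of compound-exposed yeast (cln2 rad14 genotype) measured and expressed as inhibition relative to vehicle.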

[5] = NCI Yeast Anticancer Drug Screen. Data for the bub3 strain (AID 167); conditions: S. cerevisiae bub3 mutant strain, hits give high values
Outline: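 Mutant yeast screening strain plus compound; vehicle-treated cultures serve as the 0% inhibition reference.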

[6] = NCI Yeast Anticancer Drug Screen. Data for the mlh1 rad18 strain (AID 175); conditions: S. cerevisiae mlh1 rad18 strain growth inhibition, hits give high values
Outline: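 In this whole-cell yeast screen, a strain with altered DNA damage repair is challenged with compound, and its growth is measured against matched vehicle-treated controls.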

[7] = at 5.0 µM (retest, dose inferred, filed as 0.5)
[8] = at 50.0 µM (retest, dose inferred, filed as 5.0)

COc1ccccc1NC(=O)CSC(N)=O
growth inhibition [1, 7]: 5%
growth inhibition [1, 8]: 24%
growth inhibition ([1]; at 50.0 µM): 71% (active)
growth inhibition [2, 7]: 4%
growth inhibition [2, 8]: 42%
growth inhibition ([2]; at 50.0 µM): 61.8%
growth inhibition [3, 7]: 3%
growth inhibition [3, 8]: 24%
growth inhibition ([3]; at 50.0 µM): 92.5% (active)
growth inhibition [4, 7]: 5%
growth inhibition [4, 8]: 7%
growth inhibition ([4]; at 50.0 µM): 58%
growth inhibition [5, 7]: 4%
growth inhibition [5, 8]: 66%
growth inhibition ([5]; at 50.0 µM): 88.2% (active)
growth inhibition [6, 7]: 2%
growth inhibition [6, 8]: 21%
growth inhibition ([6]; at 50.0 µM): 74% (active)

CCCCCCCCCCCCCCCC(=O)NCC[N+](C)(CC)CC
growth inhibition [1, 7]: -32%
growth inhibition [1, 8]: 0%
growth inhibition ([1]; at 50.0 µM): 57.4%
growth inhibition [2, 7]: -6%
growth inhibition [2, 8]: -11%
growth inhibition ([2]; at 50.0 µM): 27.4%
growth inhibition [3, 7]: -4%
growth inhibition [3, 8]: 30%
growth inhibition ([3]; at 50.0 µM): 72.2% (active)
growth inhibition [4, 7]: 1%
growth inhibition [4, 8]: -15%
growth inhibition ([4]; at 50.0 µM): 17.9%
growth inhibition [5, 7]: 2%
growth inhibition [5, 8]: 19%
growth inhibition ([5]; at 50.0 µM): 10.5%
growth inhibition [6, 7]: -8%
growth inhibition [6, 8]: 7%
growth inhibition ([6]; at 50.0 µM): 29.5%

CCCCCCCCCCSCCO
growth inhibition [1, 7]: 30%
growth inhibition [1, 8]: 88% (active)
growth inhibition ([1]; at 50.0 µM): 92.7% (active)
growth inhibition [2, 7]: 51%
growth inhibition [2, 8]: 92% (active)
growth inhibition ([2]; at 50.0 µM): 94% (active)
growth inhibition [3, 7]: 99% (active)
growth inhibition [3, 8]: 93% (active)
growth inhibition ([3]; at 50.0 µM): 93.5% (active)
growth inhibition [4, 7]: 78% (active)
growth inhibition [4, 8]: 99% (active)
growth inhibition ([4]; at 50.0 µM): 92.3% (active)
growth inhibition [5, 7]: 100% (active)
growth inhibition [5, 8]: 97% (active)
growth inhibition ([5]; at 50.0 µM): 92.5% (active)
growth inhibition [6, 7]: 42%
growth inhibition [6, 8]: 97% (active)
growth inhibition ([6]; at 50.0 µM): 92.7% (active)

Fc1ccc(NC(=S)SCc2ccccc2)cc1F
growth inhibition [1, 7]: 4%
growth inhibition [1, 8]: 89% (active)
growth inhibition ([1]; at 50.0 µM): 97.3% (active)
growth inhibition [2, 7]: 2%
growth inhibition [2, 8]: 92% (active)
growth inhibition ([2]; at 50.0 µM): 99% (active)
growth inhibition [3, 7]: 5%
growth inhibition [3, 8]: 94% (active)
growth inhibition ([3]; at 50.0 µM): 99.2% (active)
growth inhibition [4, 7]: -6%
growth inhibition [4, 8]: 81% (active)
growth inhibition ([4]; at 50.0 µM): 92.5% (active)
growth inhibition [5, 7]: 6%
growth inhibition [5, 8]: 95% (active)
growth inhibition ([5]; at 50.0 µM): 89.8% (active)
growth inhibition [6, 7]: 0%
growth inhibition [6, 8]: 97% (active)
growth inhibition ([6]; at 50.0 µM): 99.2% (active)

CCOC(=O)c1[nH]c2c([N+](=O)[O-])cccc2c1[N+](=O)[O-]
growth inhibition [1, 7]: -12%
growth inhibition [1, 8]: 15%
growth inhibition ([1]; at 50.0 µM): 97% (active)
growth inhibition [2, 7]: -16%
growth inhibition [2, 8]: 16%
growth inhibition ([2]; at 50.0 µM): 98% (active)
growth inhibition [3, 7]: -3%
growth inhibition [3, 8]: 9%
growth inhibition ([3]; at 50.0 µM): 94.8% (active)
growth inhibition [4, 7]: 4%
growth inhibition [4, 8]: 25%
growth inhibition ([4]; at 50.0 µM): 98.6% (active)
growth inhibition [5, 7]: 0%
growth inhibition [5, 8]: 7%
growth inhibition ([5]; at 50.0 µM): 98.8% (active)
growth inhibition [6, 7]: -2%
growth inhibition [6, 8]: 37%
growth inhibition ([6]; at 50.0 µM): 99% (active)

O=C(Oc1cccc2cccnc12)c1cccnc1
growth inhibition [1, 7]: 93% (active)
growth inhibition [1, 8]: 98% (active)
growth inhibition ([1]; at 50.0 µM): 93.5% (active)
growth inhibition [2, 7]: 58%
growth inhibition [2, 8]: 99% (active)
growth inhibition ([2]; at 50.0 µM): 99.2% (active)
growth inhibition [3, 7]: 89% (active)
growth inhibition [3, 8]: 99% (active)
growth inhibition ([3]; at 50.0 µM): 98% (active)
growth inhibition [4, 7]: 43%
growth inhibition [4, 8]: 94% (active)
growth inhibition ([4]; at 50.0 µM): 92.2% (active)
growth inhibition [5, 7]: 97% (active)
growth inhibition [5, 8]: 98% (active)
growth inhibition ([5]; at 50.0 µM): 97.8% (active)
growth inhibition [6, 7]: 82% (active)
growth inhibition [6, 8]: 98% (active)
growth inhibition ([6]; at 50.0 µM): 97.5% (active)

CCOC(=O)[C@@H](F)[C@H](Br)C(=O)OCC
growth inhibition [1, 7]: 86% (active)
growth inhibition [1, 8]: 99% (active)
growth inhibition ([1]; at 50.0 µM): 89.2% (active)
growth inhibition [2, 7]: 58%
growth inhibition [2, 8]: 100% (active)
growth inhibition ([2]; at 50.0 µM): 93.2% (active)
growth inhibition [3, 7]: 75% (active)
growth inhibition [3, 8]: 100% (active)
growth inhibition ([3]; at 50.0 µM): 88.4% (active)
growth inhibition [4, 7]: 55%
growth inhibition [4, 8]: 100% (active)
growth inhibition ([4]; at 50.0 µM): 89.2% (active)
growth inhibition [5, 7]: 88% (active)
growth inhibition [5, 8]: 100% (active)
growth inhibition ([5]; at 50.0 µM): 84.7% (active)
growth inhibition [6, 7]: 80% (active)
growth inhibition [6, 8]: 99% (active)
growth inhibition ([6]; at 50.0 µM): 93.2% (active)

CC1=CC(=O)C(O)=C/C1=C\C=C\c1ccccc1
growth inhibition [1, 7]: 15%
growth inhibition [1, 8]: 98% (active)
growth inhibition ([1]; at 50.0 µM): 99.2% (active)
growth inhibition [2, 7]: 23%
growth inhibition [2, 8]: 99% (active)
growth inhibition ([2]; at 50.0 µM): 99% (active)
growth inhibition [3, 7]: 26%
growth inhibition [3, 8]: 99% (active)
growth inhibition ([3]; at 50.0 µM): 49.4%
growth inhibition [4, 7]: 6%
growth inhibition [4, 8]: 97% (active)
growth inhibition ([4]; at 50.0 µM): 98.8% (active)
growth inhibition [5, 7]: 11%
growth inhibition [5, 8]: 98% (active)
growth inhibition ([5]; at 50.0 µM): 99% (active)
growth inhibition [6, 7]: 50%
growth inhibition [6, 8]: 98% (active)
growth inhibition ([6]; at 50.0 µM): 99.2% (active)

O=C1CCCC/C1=C/c1ccc(Cl)cc1
growth inhibition [1, 7]: -151%
growth inhibition [1, 8]: 35%
growth inhibition ([1]; at 50.0 µM): 87.3% (active)
growth inhibition [2, 7]: -49%
growth inhibition [2, 8]: -13%
growth inhibition ([2]; at 50.0 µM): 81.2% (active)
growth inhibition [3, 7]: -64%
growth inhibition [3, 8]: 35%
growth inhibition ([3]; at 50.0 µM): 82% (active)
growth inhibition [4, 7]: -57%
growth inhibition [4, 8]: -37%
growth inhibition ([4]; at 50.0 µM): 33%
growth inhibition [5, 7]: -64%
growth inhibition [5, 8]: 27%
growth inhibition ([5]; at 50.0 µM): 73.7% (active)
growth inhibition [6, 7]: -229%
growth inhibition [6, 8]: 36%
growth inhibition ([6]; at 50.0 µM): 90.8% (active)
